Test results reported in PubChem BioAssay AID2685 (National Center for Advancing Translational Sciences (NCATS), 2010).
Out of some 320,000 compounds screened, about 2,100 (0.66%) were called active. About 53% were inconclusive and are not listed. Calls follow the shape of the dose curve; as a rule, active = well fitted inhibition curve with a large enough effect in the signal ratio, with a control signal flat (not every such curve was filed as active); inconclusive = small, poorly fitted or top-dose-only effect, or effect the other way, or a change in a side signal; inactive = flat fitted curve, though single readings scatter; the % refers to the signal ratio. The full list was thinned out, with actives kept by preference.

Assay: qHTS Assay for Lipid Storage Modulators in Drosophila S3 Cells;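 as to cell number change: cells counted by Cell Tracker Red CMTPX staining in the red channel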
Conditions: BODIPY lipid droplet fluorescence, 18-24 h, cells fed with added oleic acid; cell number change: measured here: cell count max response; series mostly up to 46.1 µM
Outline: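 Drosophila S3 cells loaded with oleic acid (400 uM, as added) and compounds at several concentrations; lipid droplets imaged by 488-nm laser-scanning cytometry, 500–530 nm intensity and object ratio to cell channel. Percent activity normalized to 20 uM Triacsin C.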
Potency is read from the fitted curve at half-maximal effect.

| SMILES | Potency | cell number change [%] |
| --- | --- | --- |
| CC(NC(=O)c1ccco1)c1nc(-c2ccc(C(C)(C)C)cc2)no1 (centres undefined) | inactive | -0.87 |
| N/C(=N\OC(=O)C12CC3CC(CC(C3)C1)C2)c1ccncc1 | inactive | -16.5 |
| O=[N+]([O-])/C=C/c1cn(Cc2ccc(F)cc2)c2ccccc12 | 20.6 µM (active) | -17.9 |
| Cc1ccccc1OCCCCCNCCO | inactive | 2.5 |
| CC1Cc2ccccc2N1C(=O)CSc1nnc2c(n1)[nH]c1ccccc12 (centres undefined) | inactive | 3.16 |
| COc1cc(NC(=O)c2ccccc2)c(OC)cc1NC(C)=O | inactive | -0.51 |
| COc1ccccc1CCC(=O)N1CCC(n2nccc2NC(=O)CC(C)C)CC1 | inactive | -2.79 |
| Cc1cn(C2CCC(CO)O2)c(=O)[nH]c1=O (centres undefined) | inactive | 27 |
| CC1CCc2sc(C(=O)NNC(=S)NCC3CCCO3)cc2C1 (centres undefined) | inactive | 20 |
| C1CCC(Nc2nc3nonc3nc2N2CCSCC2)C1 | inactive | -7.42 |
| NC(=O)Cn1nc([N+](=O)[O-])nc1Oc1ccc(Br)cc1 | inactive | -1.14 |
| O=C(NNC(=O)c1csc(-c2cccnc2)n1)c1ccccc1 | inactive | 5.13 |
| CN1C/C(=C\c2ccc(N3CCOCC3)cc2)C(=O)/C(=C/c2ccc(N3CCOCC3)cc2)C1 | 7.31 µM (active) | -12.7 |
| CC(C)C(=O)Nc1cc(=O)[nH]c2ncnn12 | 5.8 µM (active) | -10.1 |
| COC(=O)c1ccccc1CSc1nsc(C)c1C#N | 9.2 µM (active) | 26.2 |
| CC(=O)Nc1ccc(S(=O)(=O)n2cnc3ccccc32)cc1 | inactive | 13.3 |
| O=c1[nH]c(C2CCN(S(=O)(=O)c3ccccc3)CC2)nc2c1nnn2Cc1cccc(Cl)c1 | inactive | 26.3 |
| CC(=O)N(Cc1ccco1)C1(C(=O)NC2CCCCC2)CCCCC1 | inactive | -0.0608 |
| Cc1cc(C)cc(Nc2cnn(C34CC5CC(CC(CC(=O)O)(C5)C3)C4)c(=O)c2Cl)c1 | 18.4 µM (active) | -2.34 |
| CN1CCN(C(=O)c2ccc(COc3cc(Cl)ccc3Cl)o2)CC1 | inactive | 0.87 |

| SMILES | Potency | cell number change [%] |
| --- | --- | --- |
| CCS(=O)(=O)N1Cc2ccccc2CC1C(=O)Nc1ccc(NC(C)=O)cc1 (centres undefined) | inactive | – |
| CC(C)NC(=O)c1ccccc1NC(=O)CS(=O)(=O)Cc1ccccc1 | inactive | 14.5 |
| CCOC(=O)[C@H]1[C@H]2COc3ccc(C)cc3[C@@H]2N2C(=O)c3cc(F)ccc3NC(=O)[C@@]12C | inactive | -22.1 |
| CCN(CC)S(=O)(=O)c1cccc2cccnc12 | 7.31 µM (active) | -17.9 |
| CCOC(=O)C1=C(C)NC(=O)NC1c1ccc(OC(C)C(=O)O)c(OC)c1 (centres undefined) | inactive | 0.405 |
| CCCc1cc(C(=O)Nc2cccc([N+](=O)[O-])c2)cs1 | 20 µM (active) | 24.5 |
| COc1cc(/C=C2\SC(=S)N(CCCCC(=O)O)C2=O)ccc1OS(=O)(=O)c1ccc(C)cc1 | 20.6 µM (active) | -25.4 |
| CC1Cc2ccccc2N1C(=O)CSc1nnc(Cn2nnc3ccccc32)n1C (centres undefined) | inactive | -16.3 |
| CC(=O)N1CCN(c2ccc(NC(=O)c3ccco3)cc2)CC1 | inactive | -9.52 |
| CCN(Cc1ccccc1)C(c1ccncc1)c1nnnn1C(C)(C)C (centres undefined) | inactive | 1.49 |
| COC(=O)[C@@H]1C2CCC(C(=O)Nc3ccccc3)(CC2)[C@@H]1C(=O)OC | inactive | – |
| CN(Cc1ccccc1)C(=O)COc1ccc(N(C)S(=O)(=O)c2ccc(F)cc2)cc1 | inactive | -1.11 |
| Cc1ccc(C(=O)Nc2ccc(C(F)(F)F)n(C)c2=O)cc1 | inactive | 11.7 |
| COc1ccccc1NC(=O)c1ccc2nsnc2c1 | 3.66 µM (active) | 21.1 |
| COc1ccc(N(CC(=O)Nc2ccc(OC)cc2OC)S(=O)(=O)c2ccccc2)cc1 | inactive | -4.04 |
| CCCc1nc(NCCO)c(C#N)c2c1CCCC2 | inactive | 7.48 |
| Cc1cccc(OCC(=O)N=Nc2c(O)[nH]c3ccc([N+](=O)[O-])cc23)c1 | inactive | -0.974 |
| CCn1c(=O)c2ccccc2n(CC(=O)NCCC2=CCCCC2)c1=O | inactive | 25.4 |
| CCCNC(=O)c1cn(CC)c2cc(N3CCN(C(=O)c4ccco4)CC3)c(F)cc2c1=O | 16.4 µM (active) | -23.8 |
| Cc1cc(C)c2nc(N3CCCC(C(=O)NCCN4CCOCC4)C3)sc2c1 (centres undefined) | inactive | -0.96 |

| SMILES | Potency | cell number change [%] |
| --- | --- | --- |
| COc1ccc(/C=C/C(=O)c2ccc([N+](=O)[O-])o2)cc1 | inactive | 5.86 |
| N#Cc1ccsc1NC(=O)CSc1nnc(-c2ccccc2)o1 | inactive | 20.1 |
| Cc1ccccc1NC(=O)C(C)c1cccc(C(=O)c2ccccc2)c1 (centres undefined) | inactive | 28.9 |
| Cc1cc(C)cc(-c2nnc(SCC(=O)NC3CC3)o2)c1 | inactive | 9.78 |
| CCc1ccc(-n2c(C)cc(/C=N/NC(=O)OC)c2C)cc1 | inactive | -6.79 |
| CCN1CCc2nc(NC(=O)C(c3ccccc3)c3ccccc3)sc2C1 | 20.6 µM (active) | -8.16 |
| O=C(c1cccc2ccccc12)N1CCCCC1 | 8.2 µM (active) | -5.25 |
| COc1ccccc1NC(=O)CC1C(=O)Nc2ccccc2N1C(=O)c1ccccc1 (centres undefined) | inactive | 5.14 |
| Cn1c(=O)c2c(nc(NCCCO)n2Cc2cccc(Br)c2)n(C)c1=O | inactive | – |
| O=C(COC(=O)c1cc(S(=O)(=O)N2CCOCC2)ccc1O)NCC1CCCO1 (centres undefined) | inactive | -22.6 |
| O=C(c1ccccc1)N1CCC(CC2CC(c3cccc(Br)c3)=NO2)(C(=O)NCC2CCCCC2)CC1 (centres undefined) | inactive | 21.3 |
| CN1C(C(=O)Nc2ccc(F)cc2F)=CC(c2cccs2)=NS1(=O)=O | inactive | -0.288 |
| COCCC(=O)N1CCC(Oc2ccc(C(=O)NCCc3cnn(C)c3)cc2)CC1 | inactive | 8.02 |
| O=C1CCCN1CCCNS(=O)(=O)c1ccc(F)c(F)c1 | inactive | 3.84 |
| COCCCN(C(=O)c1ccccc1F)c1nc(-c2ccc(OC)cc2)cs1 | inactive | 7.94 |
| O=C(Nc1cc(C(=O)N2CCN(c3ccccc3O)CC2)ccc1Cl)c1cccs1 | inactive | 5.21 |
| COc1ccc(N(C)S(=O)(=O)c2cccc(C(=O)Nc3nnc(C)s3)c2)cc1 | inactive | -20.6 |
| CC(=O)Nc1sc(C)c(C)c1CN1CCN(S(=O)(=O)c2ccccc2)CC1 | inactive | – |
| O=C(NNC(=O)[C@H]1CC=CC[C@H]1C(=O)O)c1ccc(Cl)cc1Cl | inactive | 10.3 |
